Measured values as given in PubChem BioAssay (NCI).
This is part of a sample that, as a whole, favours compounds with a hit. Of some 79,000 tested, about 15% had one in any assay. Values without a mark were called inactive. Calls of active or inactive are those of the source. Rule as the data show it: active = growth inhibition above about 70%; inactive = the rest.

Columns and labels:
[1] = NCI Yeast Anticancer Drug Screen. Data for the rad50 strain (AID 155);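 also: 0% = growth of vehicle-only cultures of the same strain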; conditions: S. cerevisiae rad50 strain growth inhibition, stronger effect = higher value
Outline: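 Inhibition values express reduced yeast growth in compound-treated cultures relative to vehicle-treated controls.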

[2] = NCI Yeast Anticancer Drug Screen. Data for the mec2-1 strain (AID 157); conditions: S. cerevisiae mec2-1 strain, stronger effect = higher value
Outline: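 Yeast mec2-1 mutant treated with compound. Readout: growth inhibition vs vehicle controls.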

[3] = NCI Yeast Anticancer Drug Screen. Data for the sgs1 mgt1 strain (AID 161);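 also: 0% = growth of cultures given vehicle only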; conditions: S. cerevisiae sgs1 mgt1 strain, stronger effect = higher value
Outline: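 Mutant yeast exposed to compound; growth scored against vehicle-only wells.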

[4] = NCI Yeast Anticancer Drug Screen. Data for the cln2 rad14 strain (AID 165);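 also: 0% = growth equal to vehicle treated cultures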; conditions: S. cerevisiae cln2 rad14 strain, stronger effect = higher value
Outline: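 cln2 rad14 yeast strain; compound exposure; growth inhibition read vs vehicle controls.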

[5] = NCI Yeast Anticancer Drug Screen. Data for the bub3 strain (AID 167); conditions: S. cerevisiae bub3 mutant strain, stronger effect = higher value
Outline: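 Steps: expose the mutant yeast strain to compound; grow alongside vehicle-treated cultures; measure growth; express inhibition against the vehicle cultures.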

[6] = NCI Yeast Anticancer Drug Screen. Data for the mlh1 rad18 strain (AID 175); conditions: S. cerevisiae mlh1 rad18 strain growth inhibition, stronger effect = higher value
Outline: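 Yeast w/ defined DNA-repair lesions; compound exposure; growth vs vehicle controls → % inhibition.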

[7] = at 5.0 µM (retest, dose inferred, filed as 0.5)
[8] = at 50.0 µM (retest, dose inferred, filed as 5.0)

| SMILES | growth inhibition [1, 7] | growth inhibition [1, 8] | growth inhibition ([1]; at 50.0 µM) | growth inhibition [2, 7] | growth inhibition [2, 8] | growth inhibition ([2]; at 50.0 µM) | growth inhibition [3, 7] | growth inhibition [3, 8] | growth inhibition ([3]; at 50.0 µM) | growth inhibition [4, 7] | growth inhibition [4, 8] | growth inhibition ([4]; at 50.0 µM) | growth inhibition [5, 7] | growth inhibition [5, 8] | growth inhibition ([5]; at 50.0 µM) | growth inhibition [6, 7] | growth inhibition [6, 8] | growth inhibition ([6]; at 50.0 µM) |
| --- | --- | --- | --- | --- | --- | --- | --- | --- | --- | --- | --- | --- | --- | --- | --- | --- | --- | --- |
| C[N+](C)(C)CC(=O)N/N=C/c1oc(-c2c(O)ccc3ccccc23)c(-c2c(O)ccc3ccccc23)c1[N+](=O)[O-] | 57% | 57% | 90% (active) | 47% | 47% | 90.6% (active) | 51% | 51% | 90.2% (active) | 13% | 13% | 80.9% (active) | 44% | 44% | 84.4% (active) | 58% | 58% | 84.2% (active) |
| CCCCCCCCCCCCNCc1ccc2c(c1)OCO2 | 98% (active) | 96% (active) | 98.8% (active) | 99% (active) | 97% (active) | 99.1% (active) | 99% (active) | 96% (active) | 57.8% | 99% (active) | 96% (active) | 95.9% (active) | 99% (active) | 95% (active) | 98.7% (active) | 99% (active) | 95% (active) | 99% (active) |
| O=C(c1ccc(O)c(Br)c1)c1cc(Br)ccc1O | 66% | 98% (active) | 95.7% (active) | 77% (active) | 98% (active) | 96.9% (active) | 73% (active) | 98% (active) | 97.8% (active) | 86% (active) | 99% (active) | 95.3% (active) | 85% (active) | 97% (active) | 96% (active) | 78% (active) | 98% (active) | 95.9% (active) |
| CCCCCCOC(=O)COc1ccccc1 | 4% | 2% | 23.6% | 0% | -1% | -0.8% | -1% | 3% | 20.6% | 5% | 1% | 40.8% | 24% | 45% | 15.8% | -1% | 0% | 33.7% |
| O=C1NN=C(c2ccc(Cl)cc2)CC1C1C(=O)N(c2ccccc2)N=C1c1ccccc1 (stereo not given) | 96% (active) | 96% (active) | 98.5% (active) | 96% (active) | 98% (active) | 98.9% (active) | 95% (active) | 98% (active) | 99.3% (active) | 88% (active) | 97% (active) | 96.3% (active) | 97% (active) | 95% (active) | 97.8% (active) | 97% (active) | 96% (active) | 98.3% (active) |
| CCOC(=O)C(F)C(Br)C(=O)OCC (stereo not given) | 22% | 98% (active) | 90.5% (active) | 28% | 99% (active) | 91.8% (active) | 100% (active) | 100% (active) | 91.5% (active) | 98% (active) | 98% (active) | 89.8% (active) | 99% (active) | 100% (active) | 90.7% (active) | 49% | 98% (active) | 90% (active) |
| Cc1ccc(NC(=O)CCc2nnc(N)n2N)cc1 | -2% | -5% | -3.55% | -1% | 4% | 96.5% (active) | -6% | 0% | 97.5% (active) | 0% | 5% | 93.2% (active) | 4% | 7% | 95% (active) | -4% | -1% | 97.2% (active) |
| O=c1c(Cl)c(Cl)c(=O)c2sc3cc(Cl)ccc3[nH]c1=2 | 6% | 51% | 95.5% (active) | 3% | 27% | 95% (active) | -3% | 46% | 88% (active) | 2% | 7% | 95% (active) | 6% | 19% | 95.5% (active) | 2% | 59% | 96.9% (active) |
| BrC(Br)=C1C(=C(Br)Br)C(Br)C1Br (stereo not given) | 31% | 69% | 61.6% | -10% | 59% | 77.4% (active) | 72% (active) | 94% (active) | 83.8% (active) | 19% | 53% | 55% | 18% | 66% | 73% (active) | 40% | 71% (active) | 71.6% (active) |
| NC(=O)NCCCCC1NC(=S)N(c2ccccc2)C1=O (stereo not given) | -5% | -4% | -3.85% | -8% | -16% | -3.45% | -7% | 47% | 29.8% | -3% | -3% | -4.9% | -9% | -7% | 5.05% | -9% | -8% | -12.3% |
